Laboratory results taken from PubChem BioAssay (Tox21).
Several values for one entry are separate records, joined by “and”; a condition that tells them apart may be missing. Identical values can stand only once. Where a structure was tested more than once in an assay, its records may differ in their call. Activity calls are given as the source filed them. Unless noted, calls come from the whole dose curve; as a rule, active = well fitted curve in the direction sought with a large enough effect in the repeat runs; inconclusive = weak or mixed curves; inactive = no such curve, though single readings can be large; an effect the other way counts as inactive or inconclusive.

Legend:
[1] = qHTS assay to identify small molecule antagonists of the glucocorticoid receptor (GR) signaling pathway - cell viability counter screen (AID 720693); note: nearly all actives have a fitted effect of over 55% in size; note: potency is the fitted concentration of half-maximal effect
[2] = qHTS assay for identifying genotoxic compounds that show differential cytotoxicity against isogenic chicken DT40 cell lines with known DNA damage response pathways - Rev3 mutant cell line (AID 743014); note: nearly all actives have a fitted effect of over 55% in size; note: potency is the fitted concentration of half-maximal effect
[3] = qHTS assay to identify small molecule antagonists of the androgen receptor (AR) signaling pathway - cell viability counter screen (AID 743033; note: nearly all actives have a fitted effect of over 45% in size; note: potency is the fitted concentration of half-maximal effect)
[4] = qHTS assay to identify small molecule antagonists of the androgen receptor (AR) signaling pathway using the MDA cell line - cell viability counter screen (AID 743041; note: % is set by controls: 0 for no effect and ±100 for the full control effect; nearly all actives have a fitted effect of over 45% in size)
How it was run: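 MDA-kb2 AR-luc cells (MMTV-luciferase, AR/GR responsive) treated with compounds plus R1881 agonist for 16 h at 37C. CellTiter-Fluor added at 15.5 h; fluorescence read after 30 min in the same wells.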

[5] = qHTS assay to identify small molecule antagonists of the thyroid receptor (TR) signaling pathway - cell viability counter screen (AID 743064); note: nearly all actives have a fitted effect of over 50% in size; note: potency is the fitted concentration of half-maximal effect
How it was run: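 Same-well viability check: GH3.TRE-Luc cells stimulated with 1 nM T3 alongside test compound for 23.5 h, followed by CellTiter-Fluor fluorescence.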

[6] = qHTS assay to identify small molecule antagonists of the thyroid receptor (TR) signaling pathway (AID 743065); note: nearly all actives have a fitted effect of over 55% in size; note: potency is the fitted concentration of half-maximal effect
How it was run: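 GH3.TRE-Luc rat pituitary cells (two TREs driving luciferase) were dosed with compound, then stimulated with 1 nM T3 (final) for 23.5 h at 37 C. ONE-Glo luminescence was the read-out, with CellTiter-Fluor fluorescence as the cytotoxicity counter-screen.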

[7] = test system: thyroid hormone receptor (rat, GH3 cells); experiment: qHTS assay to identify small molecule agonists of the thyroid receptor (TR) signaling pathway (AID 743066; calls by dose curve; note: % is set by controls: 0 for no effect and ±100 for the full control effect)
[8] = qHTS assay to identify small molecule antagonists of the estrogen receptor alpha (ER-alpha) signaling pathway - cell viability counter screen (AID 743074; calls by dose curve;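 note: HEK293 cells carrying ER-alpha-UAS-bla reporter stimulated with 17beta-estradiol; nearly all actives have a fitted effect of over 45% in size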; note: potency is the fitted concentration of half-maximal effect)
[9] = biological target: Estrogen receptor (Homo sapiens) (UniProt P03372); experiment: qHTS assay to identify small molecule agonists of the estrogen receptor alpha (ER-alpha) signaling pathway using the BG1 cell line (AID 743079); details: BG1Luc4E2 cells, ERE-luciferase agonist, 22 h; note: nearly all actives have a fitted effect of over 20% in size; note: potency is the fitted concentration of half-maximal effect; for activation: % is set by controls: 0 for no effect and ±100 for the full control effect
[10] = qHTS assay to identify small molecule antagonists of the estrogen receptor alpha (ER-alpha) signaling pathway using the BG1 cell line (AID 743080; calls by dose curve;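 note: BG1 cells stimulated with 17beta-estradiol alongside compound; nearly all actives have a fitted effect of over 25% in size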; note: potency is the fitted concentration of half-maximal effect)
How it was run: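 Luminescence from a 4×ERE-luciferase reporter in BG1-Luc-4E2 cells served as read-out. Cells, pre-cultured 5 days in stripped-serum phenol-red-free medium, were exposed to compound with 17beta-estradiol co-stimulation for 21.5 h at 37 C.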

Aromatase (Homo sapiens) = Aromatase (Homo sapiens) (UniProt P11511); experiment: qHTS assay to identify aromatase inhibitors (AID 743083); note: nearly all actives have a fitted effect of over 55% in size; note: potency is the fitted concentration of half-maximal effect
[11] = qHTS assay for identifying genotoxic compounds that show differential cytotoxicity against isogenic chicken DT40 cell lines with known DNA damage response pathways - Rad54/Ku70 mutant cell line (AID 743015); note: potency is the fitted concentration of half-maximal effect; nearly all actives have a fitted effect of over 60% in size
[12] = qHTS assay to identify small molecule antagonists of the estrogen receptor alpha (ER-alpha) signaling pathway using the BG1 cell line - cell viability counter screen (AID 743081);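 note: compound given together with 17beta-estradiol as the ER stimulus; nearly all actives have a fitted effect of over 45% in size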; note: potency is the fitted concentration of half-maximal effect
[13] = qHTS assay to identify aromatase inhibitors - cell viability counter screen (AID 743084); note: potency is the fitted concentration of half-maximal effect
[14] = biological target: Androgen receptor (Homo sapiens) (UniProt P10275); experiment: qHTS assay to identify small molecule agonists of the androgen receptor (AR) signaling pathway using the MDA cell line (AID 743040; note: % is set by controls: 0 for no effect and ±100 for the full control effect; nearly all actives have a fitted effect of over 20% in size)
How it was run: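 MDA-kb2 breast carcinoma cells carrying MMTV-luciferase (responsive to AR and GR), plated 5 h then treated 16 h with compounds at 37C, 0% CO2. Read-out was ONE-Glo luminescence after 30 min at room temperature.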

[15] = biological target: Androgen receptor (Homo sapiens) (UniProt P10275); experiment: qHTS assay to identify small molecule antagonists of the androgen receptor (AR) signaling pathway using the MDA cell line (AID 743042; note: nearly all actives have a fitted effect of over 55% in size; note: potency is the fitted concentration of half-maximal effect)
How it was run: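 MDA-kb2 breast carcinoma cells carrying MMTV-luciferase (AR/GR responsive) were co-treated with compounds and the agonist R1881 for 16 h at 37C. Inhibition read as ONE-Glo luminescence; CellTiter-Fluor fluorescence measured in parallel for cytotoxicity.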

[16] = biological target: Estrogen receptor (Homo sapiens) (UniProt P03372); experiment: qHTS assay to identify small molecule agonists of the estrogen receptor alpha (ER-alpha) signaling pathway (AID 743075; calls by dose curve; note: potency is the fitted concentration of half-maximal effect); details: HEK293 ER-alpha-UAS-bla, beta-lactamase FRET ratio, 18 h; activation: at 70.1 µM (top of the series)
[17] = biological target: Estrogen receptor (Homo sapiens) (UniProt P03372); experiment: qHTS assay to identify small molecule antagonists of the estrogen receptor alpha (ER-alpha) signaling pathway (AID 743069; active = well fitted curve in the direction sought with a large enough effect in the signal ratio in the repeat runs, not every such curve was filed as active; inconclusive = weak or mixed curves, or effect the other way; inactive = no such curve, though single readings can be large or run the other way; the % refers to the signal ratio; note: % is set by controls: 0 for no effect and ±100 for the full control effect)
How it was run: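 HEK293 ER-alpha-UAS-bla GripTite cells, held overnight in 2% charcoal-stripped FBS, 5,000 cells/well, preincubated 4 h, then compound plus 17beta-estradiol for 18 h at 37C. Beta-lactamase read by LiveBLAzer B/G FRET substrate, 2 h at room temperature.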

[18] = biological target: Androgen receptor (Homo sapiens) (UniProt P10275); experiment: qHTS assay to identify small molecule antagonists of the androgen receptor (AR) signaling pathway (AID 743035; active = well fitted inhibition curve with a large enough effect in the signal ratio in the repeat runs, not every such curve was filed as active; inconclusive = weak or mixed curves, or effect the other way; inactive = no such curve, though single readings can be large or run the other way; the % refers to the signal ratio; note: % is set by controls: 0 for no effect and ±100 for the full control effect)
How it was run: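 Fluorescence from a beta-lactamase FRET substrate (LiveBLAzer B/G, 2 h, room temperature) measured inhibition of R1881-stimulated signaling in GeneBLAzer AR-UAS-bla HEK293 cells exposed to compound for 16 h at 37C.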

Chain of Estrogen receptor (Homo sapiens) (P03372 whole entry, looked up): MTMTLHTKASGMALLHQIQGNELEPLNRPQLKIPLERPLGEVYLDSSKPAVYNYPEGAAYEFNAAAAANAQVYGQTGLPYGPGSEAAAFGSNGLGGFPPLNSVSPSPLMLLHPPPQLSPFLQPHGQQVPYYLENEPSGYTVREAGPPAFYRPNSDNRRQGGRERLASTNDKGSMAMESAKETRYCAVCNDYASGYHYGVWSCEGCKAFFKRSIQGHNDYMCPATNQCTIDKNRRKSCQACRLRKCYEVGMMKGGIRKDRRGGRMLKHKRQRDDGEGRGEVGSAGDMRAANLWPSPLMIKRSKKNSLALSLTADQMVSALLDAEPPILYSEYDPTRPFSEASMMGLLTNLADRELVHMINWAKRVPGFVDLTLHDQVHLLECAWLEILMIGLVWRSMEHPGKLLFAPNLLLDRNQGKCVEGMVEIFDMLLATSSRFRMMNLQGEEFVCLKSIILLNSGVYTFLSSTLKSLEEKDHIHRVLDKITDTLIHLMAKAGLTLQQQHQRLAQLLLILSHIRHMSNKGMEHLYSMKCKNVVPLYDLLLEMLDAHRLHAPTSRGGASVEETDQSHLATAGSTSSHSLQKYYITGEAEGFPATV
Chain of Androgen receptor (Homo sapiens) (P10275 whole entry, looked up): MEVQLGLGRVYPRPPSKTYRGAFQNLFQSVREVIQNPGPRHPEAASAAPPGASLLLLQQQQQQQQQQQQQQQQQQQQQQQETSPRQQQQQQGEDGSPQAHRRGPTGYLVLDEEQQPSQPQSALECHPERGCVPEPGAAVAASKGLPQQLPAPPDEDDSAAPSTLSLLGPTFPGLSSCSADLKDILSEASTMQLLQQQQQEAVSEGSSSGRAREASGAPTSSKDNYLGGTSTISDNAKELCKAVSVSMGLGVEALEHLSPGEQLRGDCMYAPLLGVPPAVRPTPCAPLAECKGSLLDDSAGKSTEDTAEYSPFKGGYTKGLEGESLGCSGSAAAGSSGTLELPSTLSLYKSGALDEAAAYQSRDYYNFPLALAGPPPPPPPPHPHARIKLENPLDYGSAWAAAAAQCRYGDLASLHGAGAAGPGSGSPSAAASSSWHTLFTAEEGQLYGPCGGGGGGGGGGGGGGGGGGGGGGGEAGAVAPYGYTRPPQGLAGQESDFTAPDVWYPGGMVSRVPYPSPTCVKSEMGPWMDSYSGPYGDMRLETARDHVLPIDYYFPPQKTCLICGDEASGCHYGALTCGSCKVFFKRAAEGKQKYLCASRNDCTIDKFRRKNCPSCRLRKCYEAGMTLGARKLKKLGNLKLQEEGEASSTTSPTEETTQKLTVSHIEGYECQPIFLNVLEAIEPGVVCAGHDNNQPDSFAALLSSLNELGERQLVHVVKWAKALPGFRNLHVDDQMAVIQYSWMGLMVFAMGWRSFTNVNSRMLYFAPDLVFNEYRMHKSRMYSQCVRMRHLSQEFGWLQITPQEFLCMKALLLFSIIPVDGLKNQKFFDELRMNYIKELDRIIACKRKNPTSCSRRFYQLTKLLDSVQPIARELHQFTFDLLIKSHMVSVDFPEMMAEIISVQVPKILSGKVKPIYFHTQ
Chain of Aromatase (Homo sapiens) (P11511 whole entry, looked up): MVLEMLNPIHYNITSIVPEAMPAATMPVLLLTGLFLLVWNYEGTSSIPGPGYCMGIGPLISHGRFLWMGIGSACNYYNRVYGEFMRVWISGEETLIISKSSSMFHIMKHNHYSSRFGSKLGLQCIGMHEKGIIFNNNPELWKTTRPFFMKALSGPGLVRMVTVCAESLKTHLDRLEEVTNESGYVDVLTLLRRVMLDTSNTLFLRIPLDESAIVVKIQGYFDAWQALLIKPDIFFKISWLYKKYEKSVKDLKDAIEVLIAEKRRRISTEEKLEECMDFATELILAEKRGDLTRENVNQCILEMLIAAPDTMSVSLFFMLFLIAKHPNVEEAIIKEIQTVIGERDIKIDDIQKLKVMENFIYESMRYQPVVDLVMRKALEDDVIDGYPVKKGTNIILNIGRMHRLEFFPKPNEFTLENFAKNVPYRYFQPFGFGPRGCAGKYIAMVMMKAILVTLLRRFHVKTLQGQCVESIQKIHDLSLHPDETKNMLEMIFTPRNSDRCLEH

Cc1cccc2c1cc1ccc3cccc4ccc2c1c34
inactive: Potency [1] | Potency [2] | Potency [3] | Potency [4] | Potency [5] | Potency [6] | Potency [7] | Potency [8] | activation ([9]; at 95 µM (top of the series)) 15.8% | Potency [10] | Potency (Aromatase (Homo sapiens))

OCCCCCCCCCCCCBr
active: Potency [2] 3.92 µM | Potency [11] 5.53 µM
inactive: Potency [1] | Potency [4] | Potency [7] | Potency [8] | Potency [12] | Potency (Aromatase (Homo sapiens)) | Potency [13]

CCN(Cc1cccnc1)C(=O)c1cccc(Cl)c1[C@]1(C)C(=O)N(Cc2ccc(OC)cc2OC)c2ccc(Cl)cc21
inactive: Potency [1] | Potency [14] | Potency [7] | Potency [8]
active: Potency [2] 7.19 µM | Potency [11] 5.09 µM | Potency [15] 12.8 µM | Potency [5] 4.54 µM | Potency [6] 2.55 µM | Potency (Aromatase (Homo sapiens)) 16.1 µM | Potency [13] 16.1 µM

Cc1c(C)c2c(c(C)c1O)CCC(C)(COc1ccc(CC3SC(=O)NC3=O)cc1)O2 (stereo not drawn)
inactive: Potency [1] | Potency [14] | Potency [4] | Potency [7] | Potency [8] | Potency [16] | Potency [12] | Potency [13]
active: Potency [2] 26.6 µM and 15.4 µM | Potency [6] 13.3 µM and 24.3 µM | Potency [10] 23.7 µM | Potency (Aromatase (Homo sapiens)) 29.8 µM and 61.1 µM
inactive and 24.5 µM (active): Potency [3]

CCC1OCC(COc2ccc(Oc3ccccc3)cc2)O1 (stereo not drawn)
inactive: Potency [1] | Potency [2] | Potency [3] | Potency [4] | Potency [5] | Potency [8] | Potency [12] | Potency (Aromatase (Homo sapiens)) | Potency [13]

CCC(Cl)C(Cl)C(Cl)CC(Cl)C(Cl)C(C)Cl (stereo not drawn)
inactive: Potency [1] | Potency [3] | Potency [4] | Potency [7] | Potency [8] | Potency [12] | Potency (Aromatase (Homo sapiens)) | Potency [13]
active: Potency [2] 54.5 µM | Potency [11] 54.5 µM

Cc1cc(=O)oc2cc(N(C)C)ccc12
inactive: Potency [1] | Potency [3] | Potency [6] | Potency [7] | Potency [8] | Potency (Aromatase (Homo sapiens))
active: Potency [2] 54.5 µM

Cc1cc2c(cc1C(F)(F)F)N(C(=O)Nc1ccc(Oc3cccnc3C)nc1)CC2
active: Potency [2] 0.781 µM | Potency [11] 22 µM | Potency [6] 22 µM
inactive: Potency [1] | Potency [3] | Potency [5] | Potency [7] | Potency [17] | Potency [8] | Potency [16] | Potency [12]

O=Cc1cc(O)ccc1Br
active: Potency [9] 31.1 µM
inactive: Potency [1] | Potency [3] | Potency [4] | Potency [7] | Potency [17] | Potency [8] | Potency [16] | Potency [12] | Potency (Aromatase (Homo sapiens)) | Potency [13]

NC(=O)N1C(=O)C(C(=O)c2cc(Cl)cs2)c2cc(F)c(Cl)cc21 (stereo not drawn)
active: Potency [1] 38.9 µM | Potency [11] 61.1 µM | Potency [5] 61.1 µM | Potency [6] 61.1 µM | Potency [8] 49 µM | Potency [12] 8.63 µM
inactive: Potency [3] | Potency [14] | Potency [15] | Potency [16] | Potency [10]

Cc1cc(O)c2ccccc2c1O
inactive: Potency [1] | Potency [3] | Potency [18] | Potency [14] | Potency [4] | Potency [15] | Potency [17] | Potency [8] | activation ([9]; at 70.3 µM (top of the series)) -13.8% | Potency [12] | Potency (Aromatase (Homo sapiens)) | Potency [13]
active: Potency [11] 29.8 µM | Potency [6] 33.5 µM

CCN(C(=O)N(CC)c1ccccc1)c1ccccc1
active: Potency [2] 7.7 µM
inactive: Potency [1] | Potency [3] | Potency [4] | Potency [5] | Potency [6] | Potency [7] | Potency [8] | Potency [12] | Potency (Aromatase (Homo sapiens)) | Potency [13]

C/C=C(\C)C(=O)OCc1ccccc1
inactive: Potency [1] | Potency [3] | Potency [5] | Potency [6] | Potency [7] | Potency [8] | Potency [12] | Potency (Aromatase (Homo sapiens)) | Potency [13]

CN(C)c1ccc(C2(c3ccc(N(C)C)cc3)OC(=O)c3cc(N(C)C)ccc32)cc1
active: Potency [16] 21.8 µM [inconclusive]
inactive: Potency [1] | Potency [3] | Potency [18] | Potency [14] | Potency [4] | Potency [15] | Potency [5] | Potency [6] | Potency [7] | Potency [8] | activation ([9]; at 70.3 µM (top of the series)) -6.04% | Potency [10] | Potency [12] | Potency (Aromatase (Homo sapiens)) | Potency [13]
